Test results as given in paper PMC7819943, “Rice protein-binding microarrays: a tool to detect cis-acting elements near promoter regions in rice”.
The full ranking holds about 35,000 sequences; the median of “fluorescence intensity (a.u.)” is about 10,000, and the highest 2% start at about 52,000. This is one part of a sample in which the highest values are shown more often than they occur.

The sequences below were run against T1, OsWOX13 (Oryza sativa, UniProt Q5QMM3 1-267) (assay: protein-binding microarray (RPBM); PBS, 2% BSA, 51.3 ng/ul salmon testes DNA, 50 uM zinc acetate, 200 nM TF, 25 C, 1 h; high values mean tight binding). Conditions: protein: recombinant; tags: N-terminal polyhistidine and DsRed monomer fusion (pET32a); label: CyDye5-dUTP incorporated in the synthesized complementary strand; 3' TTTTT single-stranded linker to array surface; dsDNA, one strand shown.
T1 sequence: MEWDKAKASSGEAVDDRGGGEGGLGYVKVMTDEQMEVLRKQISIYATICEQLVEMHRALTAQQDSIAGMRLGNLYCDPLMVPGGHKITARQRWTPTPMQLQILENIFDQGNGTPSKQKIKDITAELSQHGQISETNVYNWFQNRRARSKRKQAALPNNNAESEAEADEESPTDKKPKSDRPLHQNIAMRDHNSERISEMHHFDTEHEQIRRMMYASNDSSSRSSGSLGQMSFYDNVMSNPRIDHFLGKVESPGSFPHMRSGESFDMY
How it was run: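 The binding signal is fluorescence intensity per feature, in arbitrary units, read on an Axon 4000B scanner. Polyhistidine- and DsRed-tagged transcription factors (N-terminal fusions) from E. coli BL21-CodonPlus were purified on Ni–NTA and applied at 200 nM for 1 h at 25 °C to a double-stranded, BSA-blocked custom Agilent array in buffer with 50 µM zinc acetate.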
For “CAAAACGAAATTGATAGATCTTAATGAGTTGTACAACTTTCGGAGTCACCTAGTGCAG”, the binding signal was 20400 fluorescence intensity (a.u.). In the case of “GTACTTGATAGTTCAGTGATAAGGGGTGTGATTTCAACCCCGGAGTCACCTAGTGCAG”, the binding signal is reported as 4490 fluorescence intensity (a.u.). With “TTTGATTTGATTTGATTTGATTGAATTAATTTGAGTCCGACGGAGTCACCTAGTGCAG” the binding signal was 65400 fluorescence intensity (a.u.). “AAAATCAAGATTGATGTGGTTTCACCCCAACACAAGAAAACGGAGTCACCTAGTGCAG” was tested, and the binding signal was 8050 fluorescence intensity (a.u.). With “GACATTAATTAATTTAAATTAACGCTCACTGTTCATCGCCCGGAGTCACCTAGTGCAG” the binding signal was 65500 fluorescence intensity (a.u.). With “AGATGATTGATTTTCAGGTGATGAACAGGGTTACTGTTTTCGGAGTCACCTAGTGCAG” the binding signal was 63000 fluorescence intensity (a.u.). In the case of “ATCCAATCATACTCCAAGATCTGAAGAGAAGGAGGGATTGCGGAGTCACCTAGTGCAG”, the binding signal is reported as 11900 fluorescence intensity (a.u.). With “TGGGCAGCAGCTTGATTTGATTGCTTCATTTATCAAGTTGCGGAGTCACCTAGTGCAG” the binding signal was 13600 fluorescence intensity (a.u.). For “CGAAATTATAATGATTAAACAAAATTGATCGATATAACTACGGAGTCACCTAGTGCAG”, the binding signal was 41000 fluorescence intensity (a.u.). For “AGCTTTTCAGACTGAAAATGTAATAGACAACCTTATCAGACGGAGTCACCTAGTGCAG”, the binding signal was 3810 fluorescence intensity (a.u.). “ATGAAATCAAGGTTTTGCAAATTGAAATCCATGTTTTGGTCGGAGTCACCTAGTGCAG” was tested, and the binding signal was 8140 fluorescence intensity (a.u.). With “TGGTGGTGGTGGTGGTAGGGTTAGGGGTAGGAGGGGTCTCCGGAGTCACCTAGTGCAG” the binding signal was 8890 fluorescence intensity (a.u.). With “ATATTTTGATTGAATATGACGTATCCTAGTAATTTGGACCCGGAGTCACCTAGTGCAG” the binding signal was 59700 fluorescence intensity (a.u.). For “GAGGCCAATCAGGTTGATGATGAAGAGGATGATTTCAGCGCGGAGTCACCTAGTGCAG”, the binding signal was 18200 fluorescence intensity (a.u.). For “TTAATTACAAATTGATTTGATCACGTAGATAATTACATCACGGAGTCACCTAGTGCAG”, the binding signal was 62000 fluorescence intensity (a.u.). In the case of “AGCGCAACTAATTAAACTAGGCTTATCAGGCGACAGCGGCCGGAGTCACCTAGTGCAG”, the binding signal is reported as 4920 fluorescence intensity (a.u.). With “CAAAATCAATCAATCAATCCAGCCCTGCCCTCCTTTCGGTCGGAGTCACCTAGTGCAG” the binding signal was 57900 fluorescence intensity (a.u.). For “CCAAATCAATCAAATCGCATTCCACCAATTCTCCACTCTCCGGAGTCACCTAGTGCAG”, the binding signal was 27300 fluorescence intensity (a.u.). In the case of “TATTCAATAACTAAATTAATGCCTGATTTACGTTGTTCGTCGGAGTCACCTAGTGCAG”, the binding signal is reported as 17400 fluorescence intensity (a.u.). “GCTAATCATAGACTAATTAGGCTTAAAAGATTTGTCTCGCCGGAGTCACCTAGTGCAG” was tested, and the binding signal was 37200 fluorescence intensity (a.u.). With “TATGAGATATCATTTAATTATATAATAAATATAATGATGTCGGAGTCACCTAGTGCAG” the binding signal was 4610 fluorescence intensity (a.u.). In the case of “GAAATAATTAATCAATTAACGCTGATGTGTGAGCTGCGTACGGAGTCACCTAGTGCAG”, the binding signal is reported as 53800 fluorescence intensity (a.u.). For “AGCTAGGTCAATCATGCATGCATGAATATGTGGCCGAGTTCGGAGTCACCTAGTGCAG”, the binding signal was 3270 fluorescence intensity (a.u.). “TTCGAAAATTACCTGTAACCTTCCATCCATCACACACACACGGAGTCACCTAGTGCAG” was tested, and the binding signal was 3500 fluorescence intensity (a.u.). In the case of “AAGCATCAATTCGTTGCCTGATTAGTACAACACTGTTGTGCGGAGTCACCTAGTGCAG”, the binding signal is reported as 5420 fluorescence intensity (a.u.). For “AAACTGTTTTAATAATAGATAGATAGATAGATAGATAGATCGGAGTCACCTAGTGCAG”, the binding signal was 18200 fluorescence intensity (a.u.). In the case of “TTATGTAATTATAATTTATTTTATTGTGACTTGATTTATCCGGAGTCACCTAGTGCAG”, the binding signal is reported as 34000 fluorescence intensity (a.u.). For “ATTATATATTTAATAAAATTAATTTGGTGTTGTATATTTACGGAGTCACCTAGTGCAG”, the binding signal was 8780 fluorescence intensity (a.u.). “TAGTAATTGATTGCTGCCAAGATTACATTACTGCCCAATACGGAGTCACCTAGTGCAG” was tested, and the binding signal was 65500 fluorescence intensity (a.u.). With “TCATGTAATTGTTGATAAGAGTGTCAGAATTCAGATAGTGCGGAGTCACCTAGTGCAG” the binding signal was 13500 fluorescence intensity (a.u.). “CCATCTGATTAGAGATTTGATCCTATACCTTCCTAAACATCGGAGTCACCTAGTGCAG” was tested, and the binding signal was 40700 fluorescence intensity (a.u.). In the case of “CGATCTAATTGTGAATCCTCTACCCTAGAGGACCTCCTATCGGAGTCACCTAGTGCAG”, the binding signal is reported as 4020 fluorescence intensity (a.u.). For “CCCAATTAATTACAATGGGCCACACGCTCGTGGCCCAACTCGGAGTCACCTAGTGCAG”, the binding signal was 10900 fluorescence intensity (a.u.). With “ATTGATTAGTAGTAATTAATTAGTTATAAACTACACGCGCCGGAGTCACCTAGTGCAG” the binding signal was 58700 fluorescence intensity (a.u.). “ATTATTATAAATTATTTCCTCCGTTTCACAATGTAAGTCACGGAGTCACCTAGTGCAG” was tested, and the binding signal was 5530 fluorescence intensity (a.u.). “TAATCTGTGATGATGGATTCTCGTTAAGCATATGTTCTTTCGGAGTCACCTAGTGCAG” was tested, and the binding signal was 5830 fluorescence intensity (a.u.). With “CTTTATAAATTGTGTCATCTACTCATGTGTGGTAGGTCAACGGAGTCACCTAGTGCAG” the binding signal was 5450 fluorescence intensity (a.u.). In the case of “ACCCATCACTAATCAGTAATCACAGTATTACTATTAAATTCGGAGTCACCTAGTGCAG”, the binding signal is reported as 9220 fluorescence intensity (a.u.). With “TAGTCAATTACTACTAGGTATGTGCTATTCATAACCATGACGGAGTCACCTAGTGCAG” the binding signal was 7320 fluorescence intensity (a.u.). In the case of “GATAGATTAATATATGATATATCTTTTCACAAACATACAACGGAGTCACCTAGTGCAG”, the binding signal is reported as 10500 fluorescence intensity (a.u.). In the case of “ATCAATTTTAAAATTAAATTTTAATTTTAAATTTTGAATTCGGAGTCACCTAGTGCAG”, the binding signal is reported as 26900 fluorescence intensity (a.u.). In the case of “CATGGTCAATCTACTCGTTAACGTACATTCACGGTTATTTCGGAGTCACCTAGTGCAG”, the binding signal is reported as 9160 fluorescence intensity (a.u.).
